Assay outcomes (PubChem)
Hits are enriched below; roughly 21% of the tested compounds scored in any of these assays.
ClpP mod – qHTS Assay for Activators of ClpP; purified B. subtilis ClpP, FRET peptide cleavage, 20 min; Potency, µM (top dose mostly 57.5 µM); 340,000 compounds, 1.9% hits; active means well fitted falling curve with a large enough effect; inconclusive means small, poorly fitted or top-dose-only effect; inactive means no such curve, though single readings can be large or run the other way; further: the source files actives as falling curves though it sought activators and does not explain the sign; nearly all actives have a fitted effect of over 65% in size
Target sequence (P80244 whole entry, looked up): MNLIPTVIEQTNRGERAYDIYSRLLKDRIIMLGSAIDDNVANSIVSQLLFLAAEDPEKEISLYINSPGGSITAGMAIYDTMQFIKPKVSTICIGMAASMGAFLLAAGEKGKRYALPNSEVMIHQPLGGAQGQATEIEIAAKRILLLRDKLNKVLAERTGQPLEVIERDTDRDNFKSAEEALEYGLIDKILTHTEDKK
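Purified B. subtilis ClpP, 10 microg/mL final in Tris/HCl pH8 with KCl, BSA, glycerol and Tween-20, cleaved an Abz/nitrotyrosine-quenched decapeptide. Fluorescence (ex 320, em 430) was read at 0 and 20 min at room temperature. Delta was normalized to 5.8 microM ADEP and DMSO/no-enzyme controls.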
DRD3 antagonist – D3 dopamine receptor (human) antagonism; P35462; D3R cells, DiscoveRx beta-arrestin luminescence, antagonist mode; active compounds read low; max response, negative = inhibition, %; 360,000 compounds, 2.5% hits; AID 652054; in the data active means max response below about -50%; inconclusive means no clear call, values can overlap the other calls
Target sequence (P35462 whole entry, looked up): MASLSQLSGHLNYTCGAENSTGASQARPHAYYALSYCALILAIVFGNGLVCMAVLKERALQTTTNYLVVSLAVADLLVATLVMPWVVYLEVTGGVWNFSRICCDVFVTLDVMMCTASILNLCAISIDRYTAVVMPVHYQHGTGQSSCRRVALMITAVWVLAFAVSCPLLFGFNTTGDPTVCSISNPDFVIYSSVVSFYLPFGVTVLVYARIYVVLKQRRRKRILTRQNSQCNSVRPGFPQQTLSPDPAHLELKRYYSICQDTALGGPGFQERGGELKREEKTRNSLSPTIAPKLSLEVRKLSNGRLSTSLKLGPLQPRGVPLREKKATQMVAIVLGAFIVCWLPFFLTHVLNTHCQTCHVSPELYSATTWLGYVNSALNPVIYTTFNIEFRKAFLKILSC
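Cells expressing the human receptor were seeded at 1500 cells/well, incubated overnight at 37 degrees C in 5% CO2, then exposed to library compounds with dopamine controls for 90 minutes at 37 degrees C before luminescent detection.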
DRD3 agonist – agonists of human D3 dopamine receptor. D3R DiscoveRx beta-arrestin cells, luminescence, 90 min. 410,000 compounds, 0.58% hits. P35462. AID 652048. max activation, %; in the data active means max activation above about 30%
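Cells at 1500/well, incubated overnight, then treated with pinned compounds (dopamine as control) for 90 min at 37 degrees C. DiscoveRx reagent added for 30 - 60 minutes at room temperature; luminescence read.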
TDP1 cell CPT – growth inhibition of DT40 Tdp1-/-;hTDP1 cells with camptothecin (screen for TDP1 inhibitors). 420,000 compounds, 12% hits. Potency, µM (highest dose often 46.2 µM), actives largely listed as inhibitors. chicken DT40 Tdp1-/-;hTDP1 cells + 20 nM CPT, ATP luminescence, 48 h; further: nearly all actives have a fitted effect of over 55% in size
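Chicken DT40 Tdp1-/- cells stably complemented with human TDP1 were seeded at 400 cells/well in medium containing 20 nM camptothecin, exposed to pin-transferred compounds, and grown at 37 °C for at least 48 hr. Viability was read as ATP luminescence.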
IL1B secr inh – blocks inflammasome-driven IL-1 beta release; THP-1 LPS/ATP IL-1B secretion, AlphaLISA, 16 h; active compounds read low; AID 743279; activity change, % at 57.5 µM; 360,000 compounds, 4.7% hits; in the data active means activity change below about -50%; inconclusive means mostly about -30% to -49%
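THP-1 cells pretreated 1 hr with compounds (up to 57.5 uM final), then stimulated with LPS (250 ng/mL final) plus ATP (1.25 mM final); secreted IL-1B measured by AlphaLISA after 16 hr, decreased signal indicating inhibition.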
DT40 TDP1 no CPT – qHTS for Inhibitors of human tyrosyl-DNA phosphodiesterase 1 (TDP1): qHTS in cells in absence of CPT | DT40 Tdp1-/- hTDP1 cells, no CPT, ATP luminescence, 48 h | 420,000 compounds, 15% hits | Potency, µM (series often up to 46.2 µM), hits mostly inhibitors; further: nearly all actives have a fitted effect of over 55% in size
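Growth kinetics read by CellTiter-Glo luminescence after ≥48 hr at 37 °C. Cells: DT40 Tdp1-/- stably carrying human TDP1, 400 per well, compound exposure in the absence of CPT (DMSO vehicle).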
A number is an active result; – = inactive; ? = inconclusive; · = not tested or not shown; [ ] = dose if it differs, or a comment. Unless noted, the call rests on the fitted dose curve; in most records, active means well fitted inhibition curve with a large enough effect; inconclusive means small, poorly fitted or top-dose-only effect; inactive means flat fitted curve, though single readings scatter.

SMILES	ClpP mod	DRD3 antagonist	DRD3 agonist	TDP1 cell CPT	IL1B secr inh	DT40 TDP1 no CPT
O=C(COc1ccccc1)N[C@@H]1c2ccccc2CC[C@H]1OCc1ccccc1	–	–	–	?	–	26µM
CNc1cccc(-c2ccccc2CO)n1	–	?	–	–	–	–
CC(NC(=O)c1ccccc1)c1nc2ccccc2n1Cc1ccc(Cl)cc1 (configuration not stated)	–	·	–	–	·	–
COc1ccc2nc(C)cc(SCC(=O)Nc3c(C)cccc3C)c2c1	–	–	–	?	–	?
CCOC(=O)C1(CCOc2ccccc2)CCN(Cc2ccc(O)c(OC)c2)CC1	–	?	–	?	–	18µM
Cc1ccc2c(cnn2C(=O)CCC(=O)NCc2cccc(Cl)c2)c1	–	–	–	–	–	–
O=C(CCCn1c(=S)[nH]c2ccccc2c1=O)N1CCN(c2cccc(Cl)c2)CC1	–	–	–	16.4µM	–	18.4µM
COc1ccc(Cl)cc1NC(=O)Cc1ccc(NC(=O)N2CCCCc3ccccc32)cc1	–	·	–	18.4µM	·	20.6µM
Cc1ccc(CNS(=O)(=O)c2ccc3c(c2)NC(=O)C(C)S3)cc1 (configuration not stated)	–	–	–	?	–	–
COc1cc(CN2CCCC(c3nc(-c4ccncc4)ncc3-c3ccccc3)C2)ccc1O (configuration not stated)	·	·	·	–[9.04 µM]	·	–
O=C(Nn1c(O)c(C=C2N=c3ccccc3=N2)sc1=S)c1cccc(Cl)c1	–	-53.1	–	?	–	?
COc1ccc(OC)c(N=c2ssnc2Cl)c1	–	–	–	12µM	–	12µM
COc1cccc(CNCc2ccccn2)c1OC	–	–	–	–	–	18.4µM
COc1ccccc1C(C)Nc1ccc(S(=O)(=O)N2CCN(C)CC2)cc1[N+](=O)[O-] (configuration not stated)	–	–	–	?	–	?
Cc1ccc(C)c2sc(NC(=O)c3ccc(N4CCCCC4)c([N+](=O)[O-])c3)nc12	–	-59	–	?	?	23µM
CCOc1ccccc1NC(=S)N(Cc1cc2ccc(C)cc2[nH]c1=O)CC1CCCN1CC (configuration not stated)	–	?	–	21µM	–	26µM
COc1cccc(N2CCN(C(=O)CN3C(=O)NC(C)(c4ccc5ccccc5c4)C3=O)CC2)c1 (configuration not stated)	·	–	–	13µM	–	16.4µM
Cc1ccc(N(CC(=O)Nc2ccccc2-c2ccccc2)S(=O)(=O)c2ccccc2)cc1	–	–	–	16.4µM	–	20.6µM
CC(C)CNC(=O)COc1ccc2c3c(c(=O)oc2c1)CCC3	25µM	–	–	–	?	–
O=C(NCc1ccco1)c1ccc(Cl)c(S(=O)(=O)N2CCc3ccccc32)c1	–	–	–	?	-51	?
CC(=O)c1cccc(NC(=O)C(C)OC(=O)C2CCC2)c1 (configuration not stated)	–	–	–	–	–	–
Cc1cc(=O)oc2cc(NC(=O)C(C)Oc3cccc(Cl)c3)ccc12 (configuration not stated)	10µM	–	–	?	–	?
COc1ccc2[nH]c3c(c2c1)CCN1C(=O)N([C@@H](C)C(=O)NCc2ccccc2)C(=O)[C@]31C	–	–	–	?	–	?
COc1ccc(N2CCN(S(=O)(=O)c3cnc[nH]3)CC2)cc1	·	–	–	–	–	–
Cc1ccccc1-c1nc(N(C)C)c2ccccc2n1	·	·	·	–	·	–
SMILES	ClpP mod	DRD3 antagonist	DRD3 agonist	TDP1 cell CPT	IL1B secr inh	DT40 TDP1 no CPT
CCOc1ccccc1N1CCN(Cc2ccc(OC)c(OC)c2OC)CC1	–	-141	–	?	–	?
COc1ccc(CN2CCC(C(=O)c3ccc(Cl)cc3)CC2)cc1	–	-88	–	23µM	–	16µM
O=C(CN1CCN(C(=O)c2ccco2)CC1)Nc1cccc([N+](=O)[O-])c1	·	–	–	–	–	?
COCc1[nH]nc2c1C(c1sccc1C)C(C#N)=C(N)O2 (configuration not stated)	–	–	–	–	-81.3	?
Cc1cccc(NC(=S)N/N=C/c2ccc([N+](=O)[O-])s2)c1	–	-97	–	13µM	–	7.9µM
Cc1c(Cl)cccc1NC(=O)CCN1CCN(C)CC1	–	–	–	–	–	–
O=C(Cc1ccc(NC(=O)N2CCCCc3ccccc32)cc1)NCc1ccccc1Br	–	·	–	?	·	23.1µM
COc1ccsc1C(=O)N1CCN(Cc2ccc3c(c2)OCO3)CC1	–	-63	–	–	–	–
CCN1CCN(CCCNC(=O)Cn2cc3c(n2)CCCC3)CC1	–	–	–	–	–	–
Cc1ccc(C)c(NC(=O)Cn2c(=O)n(CCC(C)C)c(=O)c3cccnc32)c1	–	·	–	–	·	–
COC(=O)[C@H](CCSC)NC(=O)Nc1cc(OC)cc(OC)c1	·	–	–	–	–	–
CCN(CC)CCNC(=O)C(=O)Nc1ccc2c(c1)N(S(=O)(=O)c1cccs1)CCC2	·	–	–	15µM	–	16µM
CCOC(=O)Cc1csc(NC(=O)c2ccc(Cl)nc2)n1	–	–	–	?	–	23µM
O=C(Cc1csc(-c2ccc(Cl)cc2)n1)Nc1cccc(S(=O)(=O)NC2=NCCC2)c1	–	–	–	–	-52	–
OC[C@@H]1CN(Cc2ccc(F)cc2)C[C@H](n2cnc3c(NCc4ccncc4)ncnc32)O1	–	–	–	?	–	–
CCc1ccc2nc(N(CCCN(C)C)C(=O)c3ccc(S(=O)(=O)N4CCCc5ccccc54)cc3)sc2c1	–	–	–	?	-97.6	?
CC(C)c1ccc(N(CC(=O)NCc2ccco2)C(=O)CCC(=O)Nc2nccs2)cc1	·	–	–	–	?	?
Cc1cc2c(=O)c(C(=O)c3ccncc3)cn(CC(=O)Nc3cccc(C)c3C)c2cc1C	–	·	–	–	·	–
Oc1cc(-c2nc3ccccc3s2)cc2c1OCCN(Cc1cccn1-c1nccs1)C2	·	·	·	–[9.04 µM]	·	?
